# In the library only some 1.2% were active in any assay of this set; here they are far more common.
# TLR4 MyD88 comp – inhibitors of human TLR4-MyD88 binding; 0.18% of 200,000 active; AID 861; HeLa CL3-4 TLR4/MyD88 BLA complementation, FRET ratio; O00206+Q99836; inhibition, % at 8.4 µM; in the data active means inhibition above about 25%;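 further: 0% = vehicle and 100% = reference inhibitor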
# TLR9-MyD88 block – inhibitors of human TLR9-MyD88 binding; Q9NR96+Q99836; AID 504734; inhibition, % at 4.98 µM; CHO BLA complementation TLR9-MyD88, CCF4 FRET ratio; 0.21% of 340,000 active;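 active means inhibition above the mean over all tested compounds plus 3 SD, cut at about 21% in these data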;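 further: 0% = DMSO only wells and 100% = clavulanate BLA inhibitor control wells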
# Neddylation inh – blocks human cullin neddylation; P61081+Q13564; TR-FRET cullin neddylation, biochemical; inhibition, % at 25 µM; 0.58% of 360,000 active; AID 651699; in the data active means inhibition above about 36%
# NPR2 activator – GC-B (human) receptor activation; 0.11% of 370,000 active; AID 1920062; HEK293-GC-B cells, CNP EC30, cGMP TR-FRET; 0% at EC30 CNP, 100% saturating CNP; activation, % at 10 µM;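 active means activation at 10 µM reaching about 35% in either raw or pattern-adjusted values, limit read from the data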
# Target sequence (P20594 whole entry, looked up): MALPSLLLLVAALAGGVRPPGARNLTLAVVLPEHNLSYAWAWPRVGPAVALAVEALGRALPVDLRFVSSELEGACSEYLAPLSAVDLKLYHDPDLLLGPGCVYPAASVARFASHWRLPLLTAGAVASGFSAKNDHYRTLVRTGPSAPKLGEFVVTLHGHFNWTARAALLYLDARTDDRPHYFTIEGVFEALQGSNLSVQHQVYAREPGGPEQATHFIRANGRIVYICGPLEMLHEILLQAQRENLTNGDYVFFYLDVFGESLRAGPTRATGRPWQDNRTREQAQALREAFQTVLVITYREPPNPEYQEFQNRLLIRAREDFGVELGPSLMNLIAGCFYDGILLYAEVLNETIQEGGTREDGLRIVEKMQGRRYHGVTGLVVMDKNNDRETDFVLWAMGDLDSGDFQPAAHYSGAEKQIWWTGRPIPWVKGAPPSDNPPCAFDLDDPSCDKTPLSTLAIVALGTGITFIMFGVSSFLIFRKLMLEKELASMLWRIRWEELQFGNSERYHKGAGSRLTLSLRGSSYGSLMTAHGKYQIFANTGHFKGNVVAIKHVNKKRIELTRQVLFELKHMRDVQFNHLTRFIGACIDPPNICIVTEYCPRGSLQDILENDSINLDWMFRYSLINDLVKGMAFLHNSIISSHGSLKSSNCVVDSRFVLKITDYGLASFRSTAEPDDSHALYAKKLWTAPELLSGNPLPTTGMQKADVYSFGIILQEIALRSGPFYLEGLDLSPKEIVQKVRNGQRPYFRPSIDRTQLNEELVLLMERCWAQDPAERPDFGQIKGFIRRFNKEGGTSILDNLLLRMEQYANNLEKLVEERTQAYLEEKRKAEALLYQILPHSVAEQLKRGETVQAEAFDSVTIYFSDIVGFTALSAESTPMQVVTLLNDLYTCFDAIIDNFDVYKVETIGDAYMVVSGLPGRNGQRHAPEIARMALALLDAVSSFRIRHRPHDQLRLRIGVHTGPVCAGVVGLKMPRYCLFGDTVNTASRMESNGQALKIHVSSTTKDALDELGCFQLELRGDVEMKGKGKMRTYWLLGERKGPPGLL
# GC-A act – GC-A (human) enzyme activation | P16066 | 0.14% of 370,000 active | AID 1671463 | activation, % at 10 µM | HEK293 GC-A cells, cGMP TR-FRET, EC30 ANP; 0% at EC30 ANP, 100% saturating ANP; in the data active means activation above about 40%
# NOD2-RIPK2 inh – blocks binding of human NOD2 to RIPK2. O43353. CHO BLA complementation NOD2-RIPK2, CCF4 ratio. inhibition, % at 4.98 µM. 0.38% of 360,000 active. AID 624267; in the data active means inhibition above about 21%;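 further: 0% = vehicle only and 100% = reference blocker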
# Neddyl conf – confirmation of human cullin neddylation inhibitors | shares compounds with Neddylation inh | TR-FRET cullin neddylation biochemical assay | AID 652217 | calls only at 25 µM | 13% of 1,800 active; in the data active means inhibition above about 40%;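 further: neddylation substrate is the cullin 1 ring ligase complex with SKP2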
# * marks the source's active call; other numbers are inactive results; i = inactive; . = no result given; + = active, no number.
SMILES,TLR4 MyD88 comp,TLR9-MyD88 block,Neddylation inh,NPR2 activator,GC-A act,NOD2-RIPK2 inh,Neddyl conf
CC[C@@H]1C(c2ccccc2)=NN(c2ccccc2)[C@H]1C(=O)N1CCOC1=O,.,3.3,48.7*,1.0,-2.4,11.8,.
CCCCCCCCCCCCCCCC(=O)Nc1ccn(C2OC(CO)C(O)C2O)c(=O)n1 (configuration not stated),.,-6.4,3.8,5.6,2.3,-6.9,.
Cn1ccc2c(-c3cncc4ccccc34)cc3c(c21)C1CCC3O1 (configuration not stated),.,.,45.9*,2.1,-3.5,-3.9,+
Cc1cc2n(n1)C(c1ccc3c(c1)OCO3)Nc1ccccc1-2 (configuration not stated),-8.2,-4.5,41.1*,0.3,-6.0,3.2,i
CCC(C)c1ccc(NC(=O)N2CCOCC2)cc1 (configuration not stated),.,4.0,3.1,0.7,2.1,-6.7,.
CC(C)[C@H](NC(=O)OCc1ccccc1)C(=O)N[C@@H](Cc1ccccc1)C1(O)CN(C)C(C(=O)NCc2ccccn2)CO1 (some centres not stated),.,.,.,1.2,-0.1,.,.
NC(=O)/C(=C/c1ccco1)C(N)=S,.,-13.4,68.1*,0.8,4.7,8.2,i
O=C(Cc1ccccc1)N1CCC(Oc2cccnc2)CC1,.,.,.,-6.8,3.2,.,.
Cc1ccc(-n2c(SCC(=O)c3ccccc3Br)nnc2-c2ccncc2)cc1,.,.,.,-10.9,-6.2,.,.
Cc1cccc(N2CCN(C(=O)CCC(=O)N3CC(C)Oc4ccc(C)cc43)CC2C)c1 (configuration not stated),.,14.0,-1.3,-3.1,-1.0,-7.2,.
CCCOc1ccc(-c2c(C(=O)N/N=C(\C)c3ccco3)nnn2-c2nonc2N)cc1,.,-13.1,40.1*,8.7,-2.2,-6.9,i
CC(=O)Nc1cccc(-c2cc(NC(C)=O)c3ncc(-c4ccc(C(C)=O)cc4)n3c2)c1,.,.,.,8.4,9.9,8.9,.
CCOc1ccccc1NC(=O)CN1c2cccc3cccc(c23)S1(=O)=O,.,9.8,44.3*,-6.4,-5.2,2.3,.
CCN(CC)c1ccc(C(=O)NNC(=O)CCl)cc1,-6.0,-1.0,8.7,-0.7,4.8,-2.5,.
COC(=O)c1ccc(CSC(=N)N)o1,8.2,-4.8,0.3,3.5,-1.6,-5.1,.
Cc1cc(NC(=O)CCC(=O)N(c2ccccc2)C(C(=O)NC2CCCC2)c2ccccc2C)no1 (configuration not stated),.,-1.4,-1.2,-8.2,-13.1,-11.8,.
COc1cccc(/C=C/C(=O)OCC(=O)NCC2CCCCC2)c1OC,.,-5.4,30.5*,3.8,1.2,-6.5,i
CCN(CC)c1ccc(S(=O)(=O)N2CCOCC2)cc1NC(=O)COC(=O)/C=C/c1ccc(O)c(OC)c1,.,-15.2,31.9*,-2.0,0.9,-13.2,i
COc1cc(/C=C/C(=O)OCC(=O)N2CCN(S(=O)(=O)c3ccc(C)cc3C)CC2)ccc1O,-4.3,1.7,47.5*,0.3,1.2,10.6,i
CCCc1cc(-n2cnc3ccccc32)n2c(nc3ccccc32)c1C#N,-0.9,7.2,42.1*,24.3,17.3,1.6,i
O=c1cc(-c2ccco2)oc2ccccc12,.,6.9,39.9*,-4.4,-5.8,-18.3,+
Cc1nc2c(N=Nc3ccccc3F)c(N)nn2c(N)c1C#N,8.4,-5.3,-5.2,-2.5,42.7*,-7.4,.
S=c1[nH]nc(-c2cc(-c3ccccc3)n[nH]2)n1/N=C/c1cccc(Cl)c1,.,-1.1,90.0*,-14.4,14.3,-11.5,.
O=C1c2cccc(O)c2C(=O)c2c(O)cccc21,-1.3,.,.,.,.,.,.
Cc1ccc(C(O)c2ncc(-c3ccccc3C)[nH]2)cc1F (configuration not stated),.,.,-5.2,-0.8,0.8,9.5,.
SMILES,TLR4 MyD88 comp,TLR9-MyD88 block,Neddylation inh,NPR2 activator,GC-A act,NOD2-RIPK2 inh,Neddyl conf
CCCCCCCCN1CCS(=O)(=O)N(Cc2ccc(F)cc2)C(C(=O)OC)C1 (configuration not stated),.,.,.,-5.8,-1.7,.,.
CCOC(=O)N1CCN(C(=O)c2ccc3nc(-c4ccccc4)c(-c4ccccc4)nc3c2)CC1,.,2.1,41.8*,-5.4,-4.8,-4.3,i
CCCCc1c(-c2ccccc2OC)ncn1Cc1ccc(OC)c(Cl)c1,.,.,.,-15.8,-9.6,.,.
CC(=NNc1nc2ccccc2s1)c1ncccn1,.,20.0,-15.0,-1.3,8.1,9.3,.
COc1ccc(S(=O)(=O)N2CCCCCC2)cc1Br,2.0,-10.4,1.9,0.7,-2.6,-10.4,.
O=C(O)c1cccc(Cn2c(Cl)c(/C=N/NC(=O)c3ccc(O)cc3)sc2=O)c1,.,7.3,-12.9,2.3,-5.6,-3.5,.
CCOC(=O)/C=c1\s/c(=C\c2ccc(C(=O)OC)cc2)c(=O)n1CC(=O)Nc1ccccc1,7.3,9.6,40.3*,-1.1,0.4,3.0,i
CN(C)Cc1cc(O)c(CN(C)C)cc1O,.,4.4,39.1*,5.6,0.6,-2.8,.
O=C(c1ccncc1)N1CCN(S(=O)(=O)c2ccccc2F)CC1,.,7.7,-10.8,1.3,-1.4,-15.7,.
COC(=O)[C@]12C[C@H](CC(=O)NCCCCc3ccccc3)C(=O)N(Cc3cccc4ccccc34)C1=C[C@H](C(C)(C)C)O[C@@H]2C,.,.,.,-2.7,-4.9,.,.
COCCn1c(=O)[nH]c2cc(C(=O)Nc3cc(OC)c(OC)c(OC)c3)ccc2c1=O,.,-0.1,0.3,-7.1,3.5,-4.6,.
Cc1ccccc1-c1n[nH]c(=S)n1/N=C/C=C/c1ccco1,.,5.1,59.8*,1.3,-2.2,6.5,.
CN(C)Cc1cc(C(C)(C)C)cc(C(C)(C)C)c1O,.,-4.8,-0.2,4.4,0.8,2.5,.
NC(=O)c1cc2ccc(O)cc2oc1=Nc1ccccc1,-36.4,-111.4,53.6*,7.8,9.9,-80.4,i
COC(=O)[C@]12C[C@H](CC(=O)NCc3ccccc3)C(=O)N(CCc3ccc(OC)c(OC)c3)C1=C[C@H](C(C)C)O[C@@H]2C1CC1,.,.,.,3.0,0.4,.,.
CCOc1ccc(CCNC(=O)COC(=O)c2cccc(N(C)C)c2)cc1OCC,.,-0.9,40.0*,-1.7,2.0,-13.4,i
CCC[C@H]1[C@@H](OC(=O)NC2CCC2)CC[C@@]23CCCN2C(=O)CCC[C@@H]13,.,.,.,-10.0,-10.7,.,.

# Assay outcomes: PubChem BioAssay, several laboratories
